Source: PubChem BioAssay (NCI)
This is part of a sample that, as a whole, favours compounds with a hit. Of some 79,000 tested, about 15% had one in any assay. Calls of active or inactive are those of the source. Cut-off read from the data, not from the text of the source: active = growth inhibition above about 70%; inactive = the rest.

What was measured:
[1] = NCI Yeast Anticancer Drug Screen. Data for the rad50 strain (AID 155);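 note: 0% = growth of vehicle-only cultures of the same strain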; conditions: S. cerevisiae rad50 strain growth inhibition, active compounds read high
Procedure, shortened: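 Vehicle-treated cultures provide the reference for the growth inhibition reported for compound-exposed, repair-deficient yeast.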

[2] = NCI Yeast Anticancer Drug Screen. Data for the mec2-1 strain (AID 157); conditions: S. cerevisiae mec2-1 strain, active compounds read high
Procedure, shortened: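 Cells of the genetically defined mec2-1 yeast strain are incubated with test compound. Inhibition of growth is calculated against vehicle-treated controls.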

[3] = NCI Yeast Anticancer Drug Screen. Data for the sgs1 mgt1 strain (AID 161);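 note: 0% = growth of cultures given vehicle only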; conditions: S. cerevisiae sgs1 mgt1 strain, active compounds read high
Procedure, shortened: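 Read-out: growth inhibition vs vehicle controls. Cells: mutant yeast strain deficient in DNA damage repair.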

[4] = NCI Yeast Anticancer Drug Screen. Data for the cln2 rad14 strain (AID 165);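 note: 0% = growth equal to vehicle treated cultures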; conditions: S. cerevisiae cln2 rad14 strain, active compounds read high
Procedure, shortened: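 The screen exposed genetically defined yeast (cln2 rad14) to test compounds and scored growth inhibition relative to vehicle-treated controls.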

[5] = NCI Yeast Anticancer Drug Screen. Data for the bub3 strain (AID 167); conditions: S. cerevisiae bub3 mutant strain, active compounds read high
Procedure, shortened: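 Mutant yeast screening strain plus compound; vehicle-treated cultures serve as the 0% inhibition reference.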

[6] = NCI Yeast Anticancer Drug Screen. Data for the mlh1 rad18 strain (AID 175); conditions: S. cerevisiae mlh1 rad18 strain growth inhibition, active compounds read high
Procedure, shortened: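 Compound-treated yeast growth, normalised to vehicle controls. Strain bears defined DNA repair mutations.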

[7] = at 5.0 µM (retest, dose inferred, filed as 0.5)
[8] = at 50.0 µM (retest, dose inferred, filed as 5.0)

Measured: growth inhibition

C=C1C[C@H]2C=Nc3cc(OCCCOc4cc5c(cc4OC)C(=O)N4CC(=C)C[C@H]4C=N5)c(OC)cc3C(=O)N2C1
active: [1]; [7] 92% | [1]; [8] 95% | [1]; at 50.0 µM 98.3% | [2]; [7] 94% | [2]; [8] 97% | [2]; at 50.0 µM 98.7% | [3]; [7] 88% | [3]; [8] 94% | [3]; at 50.0 µM 97.7% | [4]; [7] 92% | [4]; [8] 97% | [4]; at 50.0 µM 98.3% | [5]; [7] 86% | [5]; [8] 95% | [5]; at 50.0 µM 98.6% | [6]; [7] 92% | [6]; [8] 95% | [6]; at 50.0 µM 98.7%

O=C1N=c2ccc(Br)cc2=C1c1sc(=O)n(Cc2nc3ccccc3[nH]2)c1O
active: [1]; at 50.0 µM 70.5% | [3]; at 50.0 µM 79.2% | [6]; at 50.0 µM 88.7%
inactive: [1]; [7] 3% | [1]; [8] -8% | [2]; [7] -11% | [2]; [8] 8% | [2]; at 50.0 µM 54% | [3]; [7] -2% | [3]; [8] 4% | [4]; [7] -6% | [4]; [8] 6% | [4]; at 50.0 µM 55.7% | [5]; [7] 1% | [5]; [8] 13% | [5]; at 50.0 µM 9.4% | [6]; [7] 0% | [6]; [8] 38%

CCOC(=O)C(C)(C)C
inactive: [1]; [7] 0% | [1]; [8] 29% | [1]; at 50.0 µM 15.8% | [2]; [7] 3% | [2]; [8] 16% | [2]; at 50.0 µM -8.2% | [3]; [7] 2% | [3]; [8] 12% | [3]; at 50.0 µM 14.4% | [4]; [7] 0% | [4]; [8] 11% | [4]; at 50.0 µM 25.6% | [5]; [7] 2% | [5]; [8] 29% | [6]; [7] 3% | [6]; [8] 16% | [6]; at 50.0 µM 23.3%
active: [5]; at 50.0 µM 73%

CN(/N=C/c1ccc([N+](=O)[O-])o1)C(N)=O
active: [1]; at 50.0 µM 80% | [3]; at 50.0 µM 87.3% | [6]; at 50.0 µM 89.4%
inactive: [1]; [7] 10% | [1]; [8] 44% | [2]; [7] 4% | [2]; [8] 18% | [2]; at 50.0 µM 49.5% | [3]; [7] 10% | [3]; [8] 57% | [4]; [7] 3% | [4]; [8] 17% | [4]; at 50.0 µM 49.5% | [5]; [7] 6% | [5]; [8] 28% | [5]; at 50.0 µM 46.3% | [6]; [7] 22% | [6]; [8] 58%

Nc1ccc2oc(=O)c3ccccc3c2c1
active: [1]; [8] 94% | [1]; at 50.0 µM 85.3% | [3]; [8] 85% | [5]; [8] 74% | [6]; [8] 94% | [6]; at 50.0 µM 86.8%
inactive: [1]; [7] 18% | [2]; [7] 7% | [2]; [8] 69% | [2]; at 50.0 µM 36.6% | [3]; [7] 10% | [3]; at 50.0 µM 48% | [4]; [7] 8% | [4]; [8] 30% | [4]; at 50.0 µM 6.8% | [5]; [7] -3% | [5]; at 50.0 µM 33.1% | [6]; [7] 22%

O=C(CCl)NC(=O)N(/N=C/c1ccco1)c1ccccc1
inactive: [1]; [7] -1% | [1]; [8] 52% | [1]; at 50.0 µM 44.8% | [2]; [7] 3% | [2]; [8] 60% | [2]; at 50.0 µM 47% | [3]; [7] -4% | [3]; [8] 38% | [3]; at 50.0 µM 55.2% | [4]; [7] 1% | [4]; [8] 24% | [4]; at 50.0 µM -16.1% | [5]; [7] 3% | [5]; at 50.0 µM 59.2% | [6]; [7] 3% | [6]; [8] 68% | [6]; at 50.0 µM 58%
active: [5]; [8] 83%

O=C(O)CCc1ccc2ccccc2c1
active: [4]; at 50.0 µM 83.2% | [6]; at 50.0 µM 88.2%
inactive: [1]; [7] -2% | [1]; [8] 48% | [1]; at 50.0 µM 62.8% | [2]; [7] 0% | [2]; [8] 38% | [2]; at 50.0 µM 51.4% | [3]; [7] 1% | [3]; [8] 37% | [3]; at 50.0 µM 37.7% | [4]; [7] -4% | [4]; [8] 32% | [5]; [7] -6% | [5]; [8] 18% | [5]; at 50.0 µM 53.7% | [6]; [7] -4% | [6]; [8] 41%

C=C1CCCCC1C(C(=O)O)(c1ccccc1)c1ccccc1 (stereo not given)
inactive: [5]; [7] 51%
active: [1]; [7] 77% | [1]; [8] 98% | [1]; at 50.0 µM 98.7% | [2]; [7] 71% | [2]; [8] 99% | [2]; at 50.0 µM 99.3% | [3]; [7] 79% | [3]; [8] 99% | [3]; at 50.0 µM 99.3% | [4]; [7] 72% | [4]; [8] 99% | [4]; at 50.0 µM 99.3% | [5]; [8] 99% | [5]; at 50.0 µM 98.2% | [6]; [7] 92% | [6]; [8] 99% | [6]; at 50.0 µM 99.5%

CC1OC(Oc2c(-c3ccc(O)c(O)c3O)oc3cc(O)ccc3c2=O)C(O)C(O)C1O (stereo not given)
inactive: [1]; [7] -4% | [1]; [8] -2% | [1]; at 50.0 µM 14.4% | [2]; [7] -10% | [2]; [8] -5% | [2]; at 50.0 µM 9.6% | [3]; [7] -5% | [3]; [8] 8% | [3]; at 50.0 µM 17.6% | [4]; [7] 3% | [4]; [8] -6% | [4]; at 50.0 µM 2.9% | [5]; [7] -3% | [5]; [8] -3% | [5]; at 50.0 µM -12.7% | [6]; [7] -5% | [6]; [8] -8% | [6]; at 50.0 µM 27.8%

O=[N+]([O-])c1ccc(/C=N/NC2=CS(=O)(=O)C=C2)cc1
inactive: [1]; [7] 0% | [1]; [8] 17% | [1]; at 50.0 µM 0.8% | [2]; [7] -2% | [2]; [8] 0% | [2]; at 50.0 µM 2.45% | [3]; [7] -5% | [3]; [8] 1% | [3]; at 50.0 µM 8.4% | [4]; [7] -2% | [4]; [8] 0% | [4]; at 50.0 µM 38% | [5]; [7] -4% | [5]; [8] 5% | [5]; at 50.0 µM 16.7% | [6]; [7] -4% | [6]; [8] 2% | [6]; at 50.0 µM 1.1%
